Assay outcomes as filed in PubChem.
POLK inh = DNA polymerase kappa (human) inhibition | Q9UBT6 | purified Pol kappa, fluorescent DNA synthesis assay, 10 min | Potency, µM (doses to about 107 µM), for the others: top-dose activity, negative = inhibition, hits mostly inhibitors | 400,000 tested, 0.53% active | AID 588579; further: on the % scale 0 is the no-effect control and ±100 the full control effect
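Readout: fluorescence, taken kinetically at 0 and 10 min. Conditions: 10 nM Pol kappa, 15 min RT compound preincubation, 50 nM substrate final. Controls: enzyme-free buffer wells.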
Pol eta inh = inhibitors of human DNA polymerase eta | Q9Y253 | recombinant Pol eta, fluorescent DNA replication assay | Potency, µM (titrated, usually from 114 µM), without a hit: at the top dose activity change, negative = inhibition, actives largely listed as inhibitors | 390,000 tested, 1.2% active | AID 588591; further: on the % scale 0 is the no-effect control and ±100 the full control effect
Target sequence (Q9Y253 whole entry, looked up): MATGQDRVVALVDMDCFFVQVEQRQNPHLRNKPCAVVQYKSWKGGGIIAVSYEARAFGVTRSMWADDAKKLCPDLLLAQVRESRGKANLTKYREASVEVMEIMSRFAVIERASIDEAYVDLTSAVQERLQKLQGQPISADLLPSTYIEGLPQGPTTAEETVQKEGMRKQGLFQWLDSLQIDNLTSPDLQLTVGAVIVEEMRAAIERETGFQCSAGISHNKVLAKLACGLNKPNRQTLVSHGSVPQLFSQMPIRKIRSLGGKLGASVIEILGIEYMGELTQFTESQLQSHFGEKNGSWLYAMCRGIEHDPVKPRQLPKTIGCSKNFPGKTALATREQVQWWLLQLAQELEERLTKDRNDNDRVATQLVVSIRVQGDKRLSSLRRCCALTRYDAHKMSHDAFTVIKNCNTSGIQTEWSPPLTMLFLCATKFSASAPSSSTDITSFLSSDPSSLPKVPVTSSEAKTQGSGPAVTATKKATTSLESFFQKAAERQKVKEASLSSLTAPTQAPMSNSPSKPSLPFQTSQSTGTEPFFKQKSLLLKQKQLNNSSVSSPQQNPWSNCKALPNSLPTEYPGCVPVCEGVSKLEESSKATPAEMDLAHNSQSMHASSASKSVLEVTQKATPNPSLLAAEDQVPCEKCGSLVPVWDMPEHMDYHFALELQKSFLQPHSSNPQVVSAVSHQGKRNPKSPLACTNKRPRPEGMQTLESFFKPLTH
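Fluorescent replication assay: 50 nM final substrate added after a 15 min room-temperature compound preincubation with 10 nM enzyme. Signal taken at 0 min and again at 10 min.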
POLB inh = blocks human DNA polymerase beta activity; Pol beta primer extension/strand displacement, fluorescence kinetic; Potency, µM (series often up to 114 µM), for inactives: top-dose activity change, negative = inhibition, most hits filed as inhibitors; AID 485314; 340,000 tested, 1.3% active; further: on the % scale 0 is the no-effect control and ±100 the full control effect
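Values derive from four-parameter Hill fits of normalized kinetic data: reads at 0 and 10 min following addition of 50 nM substrate to 10 nM Pol beta preincubated 15 min with compound.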
TDP1 block = TDP1 (human) enzyme inhibition | recombinant TDP1, AlphaScreen DNA substrate cleavage | 350,000 tested, 0.28% active | Potency, µM (titrated, usually from 130 µM), without a hit: at the highest dose activity change, negative = inhibition, hits mostly inhibitors; further: on the % scale 0 is the no-effect control and ±100 the full control effect; nearly all actives have a fitted effect of over 40% in size
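Enzyme-compound mixtures sat 15 min at room temperature, followed by a 5 min reaction with 15 nM final substrate and 10 min with AlphaScreen beads. Recombinant human Tdp1 was used at 1 nM final.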
FEN1 inh = human FEN1 inhibition | P39748 | Potency, µM (doses to about 114 µM), without a hit: at the top dose activity change, negative = inhibition, actives largely listed as inhibitors | 390,000 tested, 0.35% active | Recombinant FEN1 flap cleavage, fluorescence, 15 min; further: on the % scale 0 is the no-effect control and ±100 the full control effect; nearly all actives have a fitted effect of over 65% in size
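Concentration–response screening of FEN1 (10 nM): 15 min compound preincubation at room temperature, reaction started with 50 nM substrate and read at 0 and 15 min. Corrected, normalized data were fitted by a four-parameter Hill equation.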
Pol iota inh = DNA polymerase iota (human) inhibition | Q9UNA4 | Pol iota fluorescent replication assay, 10 min | Potency, µM (doses to about 115 µM), for inactives: top-dose activity, negative = inhibition, most hits filed as inhibitors | 390,000 tested, 1% active
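Fluorescent replication assay read twice, at 0 min and 10 min after adding 50 nM (final) substrate. Enzyme (10 nM) and compounds were first incubated 15 min at room temperature; enzyme-free buffer wells were negative controls.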
An asterisk follows results filed as active; [ ] = another dose, or the depositor's remark. This is a sample that favours compounds with a hit; in the whole collection about 2.4% have one here. The call rests on the fitted dose curve; in most records, active means well fitted curve in the direction sought with a large enough effect; inconclusive means small, poorly fitted or top-dose-only effect, or another doubt; inactive means no such curve, though single readings can be large; an effect the other way counts as inactive or inconclusive. Potency means the concentration at half of the fitted maximal effect.

Cc1ccc(NC(=O)CSc2nc(-c3ccc(F)cc3)nc3c2Cc2c(CO)cnc(C)c2O3)cc1C was read as POLK inh -8%, Pol eta inh 6%, POLB inh -1%, TDP1 block 0%, FEN1 inh 18% and Pol iota inh 4%.
For O=C(CN1CCN(c2ccccc2F)CC1)c1ccc(O)c(O)c1 the results were POLK inh inconclusive, Pol eta inh inconclusive, POLB inh 7%, FEN1 inh 7% and Pol iota inh 45µM*.
`O=C(c1ccccc1O)N(Cc1ccco1)Cc1ccco1` gave TDP1 block -3%.
For O=C(OC1Cc2c(O)cc(O)cc2OC1c1cc(O)c(O)c(O)c1-c1c(C2Oc3cc(O)cc(O)c3CC2O)cc(O)c(O)c1O)c1cc(O)c(O)c(O)c1 (stereo unspecified) the results were POLK inh 0.79µM*.
`Cc1cc[n+](C)c2ccccc12` gave POLK inh -23%, FEN1 inh inconclusive and Pol iota inh 9%.
Screening CC1=C(C(=O)Nc2ccccc2C)C(c2ccncc2)n2nc(SCc3ccccc3)nc2N1 (stereo unspecified) returned POLK inh 1%, Pol eta inh -8%, POLB inh 0%, TDP1 block -9%, FEN1 inh -10% and Pol iota inh -21%.
COc1c(O)cc(O)cc1O was read as POLK inh 25µM* and TDP1 block 20µM*.
For CC(=O)NCc1ccc(C(=O)CSc2nnc(-c3ccncc3)n2Cc2ccccc2)o1 the results were POLK inh 79µM*, Pol eta inh 20µM*, POLB inh 20µM*, FEN1 inh -6% and Pol iota inh 22µM*.
`CCc1nnc(N/N=C/c2cc(Br)c(O)cc2O)n1N` gave POLK inh 1%, Pol eta inh -13%, POLB inh 0%, TDP1 block 6%, FEN1 inh 1% and Pol iota inh 8.9µM*.
O=C(OC1CCOC1=O)c1ccccc1C(=O)c1ccc(Cl)c([N+](=O)[O-])c1 (stereo unspecified) was read as POLK inh -37%, Pol eta inh 50µM*, TDP1 block -10%, FEN1 inh 2% and Pol iota inh 40µM*.
`COc1ccccc1-c1cc(=O)c2cc(O)ccc2o1` gave POLK inh -9%[19.4 µM] and TDP1 block 1%.
CCOc1ccc(/C=C2/SC(=O)NC2=S)cc1 was read as POLK inh inconclusive, Pol eta inh -21%, POLB inh inconclusive, TDP1 block 10%, FEN1 inh inconclusive and Pol iota inh 89µM*.
For CCOC(=O)c1nn(-c2ccc(OCC)cc2)c(C)c1C(C)=O the results were POLK inh -4%, Pol eta inh 89µM*, POLB inh 14%, TDP1 block 3%, FEN1 inh 5% and Pol iota inh 27%.
`CCc1ccc(C(=O)c2cn(CC(=O)Nc3cc(OC)cc(OC)c3)c3ccc(CC)cc3c2=O)cc1` gave POLK inh -13%, Pol eta inh -9%, POLB inh -8%, TDP1 block -4%, FEN1 inh 17% and Pol iota inh 18%.
For Nc1ccc(N)c(C(=O)O)c1 the results were POLK inh 6.3µM*, Pol eta inh 1.3µM*, POLB inh 0.4µM*, TDP1 block 0.28µM*, FEN1 inh inconclusive and Pol iota inh 2.5µM*.
Screening CCOc1ccc2noc3c2c1C(=O)c1ccccc1-3 returned POLK inh 14%, Pol eta inh -15%, POLB inh 17%, TDP1 block 5%, FEN1 inh -7% and Pol iota inh 3%.
For Cc1c(Cl)cnc(NC(=O)COC(=O)c2ccc3c(c2)OCO3)c1Cl the results were POLK inh -4%, Pol eta inh inconclusive, POLB inh 5%, TDP1 block -2%, FEN1 inh 40% and Pol iota inh 72%.
O=C(CCS(=O)(=O)c1ccc(Br)cc1)NC1CCCC1 was read as POLK inh inconclusive, Pol eta inh inconclusive, POLB inh 22µM*, TDP1 block 0%, FEN1 inh -6% and Pol iota inh -5%.
`CCCCCCCCCCCC[n+]1ccc(/C=C/c2c[nH]c3ccccc23)c2ccccc21` gave POLK inh 10%, FEN1 inh -31% and Pol iota inh -18%.
CCCCC1=CC2=C(c3ccco3)C(=O)C(C)(OC(=O)c3ccc(OC)cc3)C(=O)C2=CN1CCc1ccccn1 (stereo unspecified) was read as POLK inh -15%, Pol eta inh -24%, POLB inh 50µM*, TDP1 block 3%[12.3 µM], FEN1 inh 6% and Pol iota inh 11µM*.
`O=C1CSC(=S)N1c1ccc(F)c(Cl)c1` gave POLK inh -14%, Pol eta inh 0%, POLB inh 0%, FEN1 inh -16% and Pol iota inh inconclusive.
Screening Fc1ccc(/C=N/Nc2nccnc2Cl)cc1 returned POLK inh -16%, Pol eta inh -23%, POLB inh 32%, TDP1 block -3%, FEN1 inh -1% and Pol iota inh 18%.
Screening CCCCCC(=O)Cc1cc(O)cc2c1C(=O)Oc1cc(O)c(C(=O)O)c(CCCCC)c1O2 returned POLK inh 79µM*, Pol eta inh 18µM*, POLB inh 45µM*, FEN1 inh inconclusive and Pol iota inh 71µM*.
`Cc1cc(C)c2oc(-c3ccc(C)c(NC(=O)/C=C/c4ccco4)c3)nc2c1` gave POLK inh -38%, Pol eta inh inconclusive, POLB inh inconclusive, TDP1 block -5%, FEN1 inh inconclusive and Pol iota inh 22µM*.
C#CCn1cc(/C=N/NC(=O)COc2cccc3cccnc23)c2ccccc21 was read as POLK inh inconclusive, Pol eta inh inconclusive, POLB inh inconclusive, TDP1 block 0%, FEN1 inh -6% and Pol iota inh 22µM*.
COc1ccc2c(c1)Cc1sc(NC(=O)c3ccccc3C)nc1-2 was read as POLK inh -10%, POLB inh 12%, TDP1 block 4%, FEN1 inh inconclusive and Pol iota inh 3.5µM*.
Screening COc1ccc(NC(=O)CCS(=O)(=O)c2ccc(Br)s2)cc1 returned POLK inh inconclusive, Pol eta inh 50µM*, POLB inh 32µM*, FEN1 inh -12% and Pol iota inh inconclusive.
